Compounds without any hit were thinned out: in the full panel of roughly 79,000, 15% have a hit. Calls of active or inactive are those of the source. Rule as the data show it: active = growth inhibition above about 70%; inactive = the rest.
Legend:
[1] = NCI Yeast Anticancer Drug Screen. Data for the wt2 strain (AID 169); conditions: S. cerevisiae wt2 strain growth inhibition, stronger effect = higher value
In short: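 Inhibition of yeast growth was determined after compound treatment, normalised to controls receiving only vehicle.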

[2] = NCI Yeast Anticancer Drug Screen. Data for the mlh1 strain (AID 171);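 also: 0% = growth of vehicle-treated control cultures of the same strain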; conditions: S. cerevisiae mlh1 strain growth inhibition, stronger effect = higher value
In short: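 Vehicle-normalised growth inhibition of a repair- or checkpoint-altered yeast strain following compound treatment.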

[3] = NCI Yeast Anticancer Drug Screen. Data for the sgs1 strain (AID 173);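 also: 0% = growth of vehicle-only control cultures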; conditions: S. cerevisiae sgs1 mutant, stronger effect = higher value
In short: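 Screen format: yeast with repair or checkpoint alterations, compound exposure, growth read relative to vehicle.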

[4] = NCI Yeast Anticancer Drug Screen. Data for the mlh1 rad18 strain (AID 175); conditions: S. cerevisiae mlh1 rad18 strain growth inhibition, stronger effect = higher value
In short: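 Vehicle-treated cultures served as the reference for growth inhibition in a yeast strain carrying DNA damage repair alterations exposed to each compound.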

[5] = NCI Yeast Anticancer Drug Screen. Data for the rad18 strain (AID 177); conditions: S. cerevisiae rad18 mutant growth inhibition, stronger effect = higher value
In short: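 Test articles were incubated with altered yeast defective in DNA damage repair. Results are given as inhibition of growth versus vehicle.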

[6] = NCI Yeast Anticancer Drug Screen. Data for the rad52 strain (AID 147);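 also: 0% = growth of vehicle-treated control cultures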; conditions: S. cerevisiae rad52 mutant growth inhibition, stronger effect = higher value
In short: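 Vehicle-treated cultures served as the reference for growth inhibition of compound-exposed yeast bearing a DNA repair mutation.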

[7] = NCI Yeast Anticancer Drug Screen. Data for the wt1 strain (AID 149);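 also: 0% = growth of vehicle-treated wt1 cultures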; conditions: S. cerevisiae wt1 strain (SPY 50644) growth inhibition, stronger effect = higher value
In short: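 Each compound is tested on wt1 yeast and the loss of growth versus vehicle gives the inhibition value.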

[8] = NCI Yeast Anticancer Drug Screen. Data for the rad50EPP+ strain (AID 151);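 also: 0% = growth of vehicle-treated control cultures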; conditions: S. cerevisiae rad50 mutant strain, stronger effect = higher value
In short: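 In this screen, rad50EPP+ yeast were exposed to compounds. Growth inhibition was scored against vehicle-treated controls.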

[9] = NCI Yeast Anticancer Drug Screen. Data for the mgt1 strain (AID 153); conditions: S. cerevisiae mgt1 mutant growth inhibition, stronger effect = higher value
In short: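 mgt1 strain exposed; growth vs vehicle control recorded as inhibition.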

[10] = NCI Yeast Anticancer Drug Screen. Data for the rad50 strain (AID 155);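 also: 0% = growth of vehicle-only cultures of the same strain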; conditions: S. cerevisiae rad50 strain growth inhibition, stronger effect = higher value
In short: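 Vehicle-treated cultures provide the reference for the growth inhibition reported for compound-exposed, repair-deficient yeast.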

[11] = NCI Yeast Anticancer Drug Screen. Data for the mec2-1 strain (AID 157); conditions: S. cerevisiae mec2-1 strain, stronger effect = higher value
In short: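 Vehicle-treated cultures served as reference for growth inhibition of compound-exposed mec2-1 yeast.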

[12] = NCI Yeast Anticancer Drug Screen. Data for the rad14 strain (AID 159);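 also: 0% = growth of vehicle-treated control cultures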; conditions: S. cerevisiae rad14 strain growth inhibition, stronger effect = higher value
In short: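 Inhibition of growth is reported for a repair-deficient yeast mutant following compound treatment, calculated relative to cultures that received vehicle.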

[13] = NCI Yeast Anticancer Drug Screen. Data for the sgs1 mgt1 strain (AID 161);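 also: 0% = growth of cultures given vehicle only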; conditions: S. cerevisiae sgs1 mgt1 strain, stronger effect = higher value
In short: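 Inhibition of yeast growth, normalised to vehicle-treated controls, is reported for a strain bearing genetic alterations in DNA damage repair.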

[14] = NCI Yeast Anticancer Drug Screen. Data for the CLN2oe strain (AID 163);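 also: 0% = growth of vehicle-only control cultures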; conditions: S. cerevisiae CLN2oe strain, stronger effect = higher value
In short: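 Inhibition relative to vehicle-treated yeast is reported. Cells: strain with genetic alteration in cell-cycle control, grown with compound.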

[15] = NCI Yeast Anticancer Drug Screen. Data for the cln2 rad14 strain (AID 165);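 also: 0% = growth equal to vehicle treated cultures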; conditions: S. cerevisiae cln2 rad14 strain, stronger effect = higher value
In short: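 Each compound was tested on cln2 rad14 yeast. Inhibition of growth was calculated against vehicle-exposed controls.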

[16] = NCI Yeast Anticancer Drug Screen. Data for the bub3 strain (AID 167); conditions: S. cerevisiae bub3 mutant strain, stronger effect = higher value
In short: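 Mutant yeast screening strain plus compound; vehicle-treated cultures serve as the 0% inhibition reference.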

[17] = at 5.0 µM (retest, dose inferred, filed as 0.5)
[18] = at 50.0 µM (retest, dose inferred, filed as 5.0)

Measured: growth inhibition

Cc1cccc2c(Cl)c3cccc(C)c3nc12
inactive: [1]; at 1.2 µM -4% | [1]; at 3.7 µM -3% | [1]; at 11.0 µM -2% | [1]; at 33.0 µM 3% | [1]; at 100.0 µM 5% | [2]; at 1.2 µM -3% | [2]; at 3.7 µM -2% | [2]; at 11.0 µM 3% | [2]; at 33.0 µM 12% | [2]; at 100.0 µM 12% | [3]; at 1.2 µM -3% | [3]; at 3.7 µM -5% | [3]; at 11.0 µM -4% | [3]; at 33.0 µM 2% | [3]; at 100.0 µM 2% | [4]; [17] -16% | [4]; [18] 49% | [4]; at 50.0 µM 10.1% | [5]; at 1.2 µM -3% | [5]; at 3.7 µM -3% | [5]; at 11.0 µM -1% | [5]; at 33.0 µM 6% | [5]; at 100.0 µM 14%

COc1ccc2nc(CCc3ccccc3)ccc2c1
active: [6]; at 100.0 µM 96% | [7]; at 100.0 µM 96% | [10]; at 100.0 µM 94% | [11]; [18] 81% | [11]; at 50.0 µM 84.7% | [12]; at 100.0 µM 95% | [13]; [18] 87% | [13]; at 50.0 µM 84.1% | [16]; [18] 78% | [16]; at 50.0 µM 87.7% | [16]; at 100.0 µM 88% | [1]; at 100.0 µM 99% | [2]; at 100.0 µM 91% | [3]; at 100.0 µM 96% | [4]; [18] 70% | [5]; at 100.0 µM 92%
inactive: [6]; at 1.2 µM -18% | [6]; at 3.7 µM -25% | [6]; at 11.0 µM -14% | [6]; at 33.0 µM -7% | [7]; at 1.2 µM -5% | [7]; at 3.7 µM -7% | [7]; at 11.0 µM -1% | [7]; at 33.0 µM -7% | [8]; at 1.2 µM -7% | [8]; at 3.7 µM -9% | [8]; at 11.0 µM 11% | [8]; at 33.0 µM 26% | [8]; at 100.0 µM 34% | [9]; at 1.2 µM -9% | [9]; at 3.7 µM -7% | [9]; at 11.0 µM -6% | [9]; at 33.0 µM -5% | [9]; at 100.0 µM 35% | [10]; at 1.2 µM -20% | [10]; at 3.7 µM -21% | [10]; [17] -6% | [10]; at 11.0 µM -27% | [10]; at 33.0 µM -8% | [10]; [18] 55% | [10]; at 50.0 µM 69.3% | [11]; at 1.2 µM -7% | [11]; at 3.7 µM -5% | [11]; [17] -7% | [11]; at 11.0 µM -8% | [11]; at 33.0 µM -11% | [11]; at 100.0 µM 50% | [12]; at 1.2 µM 3% | [12]; at 3.7 µM -8% | [12]; at 11.0 µM 11% | [12]; at 33.0 µM 2% | [13]; [17] 5% | [14]; at 1.2 µM -12% | [14]; at 3.7 µM -13% | [14]; at 11.0 µM -18% | [14]; at 33.0 µM -16% | [14]; at 100.0 µM 20% | [15]; [17] -6% | [15]; [18] -1% | [15]; at 50.0 µM -7.95% | [16]; at 1.2 µM -6% | [16]; at 3.7 µM 6% | [16]; [17] 14% | [16]; at 11.0 µM 12% | [16]; at 33.0 µM 34% | [1]; at 1.2 µM 5% | [1]; at 3.7 µM 4% | [1]; at 11.0 µM 20% | [1]; at 33.0 µM 39% | [2]; at 1.2 µM -15% | [2]; at 3.7 µM -10% | [2]; at 11.0 µM -12% | [2]; at 33.0 µM -14% | [3]; at 1.2 µM -24% | [3]; at 3.7 µM -17% | [3]; at 11.0 µM -3% | [3]; at 33.0 µM 21% | [4]; [17] -6% | [4]; at 50.0 µM 30.9% | [5]; at 1.2 µM -11% | [5]; at 3.7 µM -12% | [5]; at 11.0 µM -13% | [5]; at 33.0 µM -19%

CCCNCC(=O)O[C@]1(CC)C(=O)OCc2c1cc1n(c2=O)Cc2cc3ccccc3nc2-1
active: [6]; at 1.2 µM 80% | [6]; at 3.7 µM 90% | [6]; at 11.0 µM 94% | [6]; at 33.0 µM 95% | [6]; at 100.0 µM 96% | [7]; at 100.0 µM 85% | [8]; at 3.7 µM 72% | [8]; at 11.0 µM 81% | [8]; at 33.0 µM 89% | [8]; at 100.0 µM 93% | [9]; at 100.0 µM 86% | [10]; at 1.2 µM 83% | [10]; at 3.7 µM 88% | [10]; [17] 78% | [10]; at 11.0 µM 92% | [10]; at 33.0 µM 92% | [10]; [18] 90% | [10]; at 50.0 µM 82.5% | [10]; at 100.0 µM 92% | [11]; at 11.0 µM 75% | [11]; at 33.0 µM 90% | [11]; [18] 86% | [11]; at 50.0 µM 88.1% | [11]; at 100.0 µM 93% | [12]; at 100.0 µM 87% | [13]; [18] 82% | [13]; at 50.0 µM 79% | [14]; at 33.0 µM 71% | [14]; at 100.0 µM 86% | [16]; at 50.0 µM 76.3% | [16]; at 100.0 µM 88% | [1]; at 100.0 µM 82% | [2]; at 100.0 µM 83% | [3]; at 33.0 µM 82% | [3]; at 100.0 µM 90% | [4]; [18] 72% | [4]; at 50.0 µM 83.1% | [5]; at 33.0 µM 75% | [5]; at 100.0 µM 84%
inactive: [7]; at 1.2 µM 13% | [7]; at 3.7 µM 12% | [7]; at 11.0 µM 28% | [7]; at 33.0 µM 62% | [8]; at 1.2 µM 29% | [9]; at 1.2 µM 21% | [9]; at 3.7 µM 25% | [9]; at 11.0 µM 34% | [9]; at 33.0 µM 63% | [11]; at 1.2 µM 19% | [11]; at 3.7 µM 33% | [11]; [17] -5% | [12]; at 1.2 µM 3% | [12]; at 3.7 µM 0% | [12]; at 11.0 µM 16% | [12]; at 33.0 µM 66% | [13]; [17] 28% | [14]; at 1.2 µM 31% | [14]; at 3.7 µM 34% | [14]; at 11.0 µM 41% | [15]; [17] 0% | [15]; [18] 51% | [15]; at 50.0 µM 64.5% | [16]; at 1.2 µM 17% | [16]; at 3.7 µM 12% | [16]; [17] -9% | [16]; at 11.0 µM 28% | [16]; at 33.0 µM 69% | [16]; [18] 68% | [1]; at 1.2 µM -22% | [1]; at 3.7 µM -32% | [1]; at 11.0 µM -19% | [1]; at 33.0 µM 37% | [2]; at 1.2 µM 24% | [2]; at 3.7 µM 7% | [2]; at 11.0 µM 16% | [2]; at 33.0 µM 61% | [3]; at 1.2 µM 26% | [3]; at 3.7 µM 30% | [3]; at 11.0 µM 51% | [4]; [17] 2% | [5]; at 1.2 µM 25% | [5]; at 3.7 µM 34% | [5]; at 11.0 µM 46%

Reference: PubChem BioAssay (NCI)
